# PMC7862700, “An all-to-all approach to the identification of sequence-specific readers for epigenetic DNA modifications on cytosine”
# Key:
# Assay in all cases: DAPPL (digital affinity profiling via proximity ligation, sequencing); 10 mM Tris-HCl pH 7.5, 50 mM NaCl, 1 mM DTT, 4% glycerol, room temperature, 30 min; GST-TFs on glutathione beads, 16-mer random dsDNA library, 0.1% formaldehyde crosslink after washing; high values mean tight binding
# [1] = biological target: T1, FLI1 (Homo sapiens, UniProt Q01543 1-452); details: protein: recombinant; tags: N-terminal GST; dsDNA, one strand shown
# T1 sequence: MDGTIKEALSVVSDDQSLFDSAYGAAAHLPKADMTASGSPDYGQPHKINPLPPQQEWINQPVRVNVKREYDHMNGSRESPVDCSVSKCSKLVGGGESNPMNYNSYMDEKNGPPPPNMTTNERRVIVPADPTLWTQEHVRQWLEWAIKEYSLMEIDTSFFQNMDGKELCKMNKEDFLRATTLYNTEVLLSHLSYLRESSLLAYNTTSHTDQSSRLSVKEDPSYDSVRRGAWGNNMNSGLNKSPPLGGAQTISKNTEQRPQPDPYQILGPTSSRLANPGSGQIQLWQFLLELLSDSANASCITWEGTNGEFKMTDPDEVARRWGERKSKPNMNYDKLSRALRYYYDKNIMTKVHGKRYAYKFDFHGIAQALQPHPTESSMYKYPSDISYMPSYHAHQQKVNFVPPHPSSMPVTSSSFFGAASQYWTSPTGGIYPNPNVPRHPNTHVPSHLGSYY
# Method in brief: (§1)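 Pools of DNA-barcoded human transcription factors, expressed in yeast as GST fusions on glutathione beads and combined with a tag-only sample, were incubated with 200 nmole of a 16-mer random double-stranded DNA library. Incubation took 30 min at room temperature in Tris/NaCl/DTT/glycerol buffer and was followed by washing, 0.1% formaldehyde crosslinking, proximity ligation (BsaI/T4 ligase, 1 h, 37 °C), PCR amplification and sequencing on an Illumina NextSeq500. Binding signal is the ratio of a hexamer's read frequency for a factor to its frequency for the tag-only sample.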
# [2] = biological target: T2, ELK1 (Homo sapiens, UniProt P19419 1-428); details: protein: recombinant; tags: N-terminal GST; dsDNA, one strand shown
# T2 sequence: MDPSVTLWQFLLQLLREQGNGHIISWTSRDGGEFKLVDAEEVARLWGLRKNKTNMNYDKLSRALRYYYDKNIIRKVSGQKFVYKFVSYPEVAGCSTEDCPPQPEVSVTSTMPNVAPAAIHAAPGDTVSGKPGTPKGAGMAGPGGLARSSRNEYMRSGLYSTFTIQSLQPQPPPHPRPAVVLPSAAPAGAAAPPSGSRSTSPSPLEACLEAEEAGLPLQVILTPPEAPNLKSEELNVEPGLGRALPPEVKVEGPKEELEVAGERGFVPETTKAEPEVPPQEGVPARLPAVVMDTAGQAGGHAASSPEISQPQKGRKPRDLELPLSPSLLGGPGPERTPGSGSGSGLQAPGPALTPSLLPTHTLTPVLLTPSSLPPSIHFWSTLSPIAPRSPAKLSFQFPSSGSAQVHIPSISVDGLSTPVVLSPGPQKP
# Method in brief: as §1
# [3] = biological target: T3, GABPA (Homo sapiens, UniProt Q06546 1-454); details: protein: recombinant; tags: N-terminal GST; dsDNA, one strand shown
# T3 sequence: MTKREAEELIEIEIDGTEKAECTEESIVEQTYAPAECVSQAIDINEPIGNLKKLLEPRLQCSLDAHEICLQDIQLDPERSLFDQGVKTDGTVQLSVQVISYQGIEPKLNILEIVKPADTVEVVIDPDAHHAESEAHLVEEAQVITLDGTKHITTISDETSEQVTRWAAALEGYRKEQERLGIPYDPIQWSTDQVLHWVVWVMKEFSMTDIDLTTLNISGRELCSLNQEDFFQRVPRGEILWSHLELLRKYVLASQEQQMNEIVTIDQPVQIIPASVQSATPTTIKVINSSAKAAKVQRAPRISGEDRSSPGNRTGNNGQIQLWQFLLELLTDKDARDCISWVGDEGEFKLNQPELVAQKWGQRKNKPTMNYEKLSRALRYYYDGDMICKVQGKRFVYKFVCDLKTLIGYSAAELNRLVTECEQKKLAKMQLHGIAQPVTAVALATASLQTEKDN
# Method in brief: as §1
# [4] = biological target: T4, ERG (Homo sapiens, UniProt P11308 1-479); details: protein: recombinant; tags: N-terminal GST; dsDNA, one strand shown
# T4 sequence: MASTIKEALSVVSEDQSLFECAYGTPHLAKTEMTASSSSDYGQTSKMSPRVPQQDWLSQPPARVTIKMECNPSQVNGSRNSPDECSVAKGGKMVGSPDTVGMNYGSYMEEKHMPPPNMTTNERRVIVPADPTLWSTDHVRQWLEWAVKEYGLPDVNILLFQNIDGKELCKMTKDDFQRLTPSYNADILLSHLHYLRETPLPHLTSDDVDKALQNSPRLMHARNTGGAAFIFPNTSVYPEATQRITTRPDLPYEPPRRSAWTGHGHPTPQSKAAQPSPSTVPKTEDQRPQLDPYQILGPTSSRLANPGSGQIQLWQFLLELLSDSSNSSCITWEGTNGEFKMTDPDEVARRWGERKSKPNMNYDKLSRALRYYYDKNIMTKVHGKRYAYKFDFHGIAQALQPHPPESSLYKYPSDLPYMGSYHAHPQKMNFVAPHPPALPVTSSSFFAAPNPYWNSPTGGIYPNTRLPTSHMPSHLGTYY
# Method in brief: as §1
# [5] = biological target: ELF1 (Homo sapiens, UniProt P32519 1-619); details: protein: recombinant; tags: N-terminal GST; dsDNA, one strand shown
# ELF1, sequence (P32519 whole entry): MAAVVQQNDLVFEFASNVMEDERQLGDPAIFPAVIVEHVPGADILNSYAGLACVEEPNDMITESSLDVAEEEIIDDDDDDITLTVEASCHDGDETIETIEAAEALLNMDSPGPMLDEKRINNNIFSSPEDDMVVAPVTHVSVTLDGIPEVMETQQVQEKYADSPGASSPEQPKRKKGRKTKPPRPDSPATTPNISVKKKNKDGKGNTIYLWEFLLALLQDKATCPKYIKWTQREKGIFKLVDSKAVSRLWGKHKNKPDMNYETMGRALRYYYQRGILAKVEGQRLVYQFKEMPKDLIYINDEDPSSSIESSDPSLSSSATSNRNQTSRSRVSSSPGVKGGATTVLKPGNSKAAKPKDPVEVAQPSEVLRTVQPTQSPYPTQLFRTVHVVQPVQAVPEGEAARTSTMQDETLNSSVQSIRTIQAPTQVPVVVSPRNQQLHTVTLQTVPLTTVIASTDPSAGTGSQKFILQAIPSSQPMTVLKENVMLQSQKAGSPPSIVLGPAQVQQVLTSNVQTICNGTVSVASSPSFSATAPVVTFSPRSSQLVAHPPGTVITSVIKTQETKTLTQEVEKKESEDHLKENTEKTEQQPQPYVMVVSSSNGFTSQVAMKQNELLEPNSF
# Method in brief: as §1
# [6] = biological target: T5, EHF (Homo sapiens, UniProt Q9NZC4 1-300); details: protein: recombinant; tags: N-terminal GST; dsDNA, one strand shown
# T5 sequence: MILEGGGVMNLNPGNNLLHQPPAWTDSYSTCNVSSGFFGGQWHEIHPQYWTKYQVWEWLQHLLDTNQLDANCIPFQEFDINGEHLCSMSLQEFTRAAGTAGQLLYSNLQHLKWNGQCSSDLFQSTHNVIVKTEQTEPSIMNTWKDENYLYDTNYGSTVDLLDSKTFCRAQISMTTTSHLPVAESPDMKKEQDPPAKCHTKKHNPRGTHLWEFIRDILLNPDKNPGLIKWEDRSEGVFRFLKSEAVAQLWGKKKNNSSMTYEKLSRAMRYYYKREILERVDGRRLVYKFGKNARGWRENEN
# Method in brief: as §1
# [7] = biological target: SPI1 (Homo sapiens, UniProt P17947 1-270); details: protein: recombinant; tags: N-terminal GST; dsDNA, one strand shown
# Method in brief: as §1
# [8] = biological target: SPIB (Homo sapiens, UniProt Q01892 1-262); details: protein: recombinant; tags: N-terminal GST; dsDNA, one strand shown
# SPIB, sequence (Q01892 whole entry): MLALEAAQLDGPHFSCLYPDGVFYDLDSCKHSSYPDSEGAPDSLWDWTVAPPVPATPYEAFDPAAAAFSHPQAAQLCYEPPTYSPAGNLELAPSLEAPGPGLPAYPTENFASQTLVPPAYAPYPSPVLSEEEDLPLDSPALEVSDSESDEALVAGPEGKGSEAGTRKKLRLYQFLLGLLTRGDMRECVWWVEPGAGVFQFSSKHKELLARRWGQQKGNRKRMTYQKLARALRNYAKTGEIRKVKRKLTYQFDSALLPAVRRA
# Method in brief: as §1
# [9] = biological target: T6, ELK3 (Homo sapiens, UniProt P41970 1-407); details: protein: recombinant; tags: N-terminal GST; dsDNA, one strand shown
# T6 sequence: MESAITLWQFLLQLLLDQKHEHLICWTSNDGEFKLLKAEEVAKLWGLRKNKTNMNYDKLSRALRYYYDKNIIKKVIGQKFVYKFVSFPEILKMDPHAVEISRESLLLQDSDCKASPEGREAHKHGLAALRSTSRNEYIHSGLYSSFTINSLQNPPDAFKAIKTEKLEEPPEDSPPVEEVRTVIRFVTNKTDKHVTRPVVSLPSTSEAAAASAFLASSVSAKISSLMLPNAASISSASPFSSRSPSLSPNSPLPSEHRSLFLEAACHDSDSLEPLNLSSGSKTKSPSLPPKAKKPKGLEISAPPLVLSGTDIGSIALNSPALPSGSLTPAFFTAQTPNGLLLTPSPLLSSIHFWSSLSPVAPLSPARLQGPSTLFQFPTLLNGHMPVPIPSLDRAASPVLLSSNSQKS
# Method in brief: as §1
# [10] = biological target: T7, FEV (Homo sapiens, UniProt Q99581 1-238); details: protein: recombinant; tags: N-terminal GST; dsDNA, one strand shown
# T7 sequence: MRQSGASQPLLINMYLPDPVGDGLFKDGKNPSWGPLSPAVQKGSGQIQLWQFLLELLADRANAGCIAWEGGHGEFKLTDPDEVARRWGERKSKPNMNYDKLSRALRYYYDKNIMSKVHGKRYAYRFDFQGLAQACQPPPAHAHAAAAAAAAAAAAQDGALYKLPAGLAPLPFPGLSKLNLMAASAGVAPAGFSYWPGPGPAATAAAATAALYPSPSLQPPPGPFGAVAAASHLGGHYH
# Method in brief: as §1
# [11] = biological target: ETV5 (Homo sapiens, UniProt P41161 1-510); details: protein: recombinant; tags: N-terminal GST; dsDNA, one strand shown
# ETV5, sequence (P41161 whole entry): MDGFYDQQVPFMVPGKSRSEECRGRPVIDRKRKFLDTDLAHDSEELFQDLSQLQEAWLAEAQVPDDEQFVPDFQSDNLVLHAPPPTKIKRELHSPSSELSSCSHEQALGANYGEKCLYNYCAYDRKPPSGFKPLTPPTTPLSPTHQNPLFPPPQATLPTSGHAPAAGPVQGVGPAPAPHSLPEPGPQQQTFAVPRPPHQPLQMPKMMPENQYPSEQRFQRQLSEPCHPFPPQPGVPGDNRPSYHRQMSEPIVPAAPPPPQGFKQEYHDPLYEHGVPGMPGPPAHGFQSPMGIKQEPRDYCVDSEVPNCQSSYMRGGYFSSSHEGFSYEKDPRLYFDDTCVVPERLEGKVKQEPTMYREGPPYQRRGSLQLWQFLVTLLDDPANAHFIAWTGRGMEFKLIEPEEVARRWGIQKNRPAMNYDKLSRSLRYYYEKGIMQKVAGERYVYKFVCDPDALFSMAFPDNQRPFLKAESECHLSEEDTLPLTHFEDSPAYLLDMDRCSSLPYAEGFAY
# Method in brief: as §1
# [12] = biological target: HSF1 (Homo sapiens, UniProt Q00613 1-529); details: protein: recombinant; tags: N-terminal GST; chain copies: 3; dsDNA, one strand shown
# HSF1, sequence (Q00613 whole entry): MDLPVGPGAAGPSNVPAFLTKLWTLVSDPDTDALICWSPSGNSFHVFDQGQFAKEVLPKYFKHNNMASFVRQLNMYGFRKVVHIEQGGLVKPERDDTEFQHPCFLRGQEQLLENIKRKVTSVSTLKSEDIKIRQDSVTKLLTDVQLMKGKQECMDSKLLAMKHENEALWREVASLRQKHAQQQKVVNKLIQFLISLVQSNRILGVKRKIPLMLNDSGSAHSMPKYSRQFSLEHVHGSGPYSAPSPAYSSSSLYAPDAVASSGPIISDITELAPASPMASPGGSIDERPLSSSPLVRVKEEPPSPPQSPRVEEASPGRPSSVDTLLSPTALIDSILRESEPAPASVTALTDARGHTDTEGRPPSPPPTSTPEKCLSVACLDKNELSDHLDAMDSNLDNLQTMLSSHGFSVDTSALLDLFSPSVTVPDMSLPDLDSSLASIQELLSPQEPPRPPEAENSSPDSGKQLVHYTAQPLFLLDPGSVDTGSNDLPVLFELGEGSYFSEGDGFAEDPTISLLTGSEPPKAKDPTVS
# Method in brief: as §1
# [13] = biological target: T8, SPIC (Homo sapiens, UniProt Q8N5J4 1-248); details: protein: recombinant; tags: N-terminal GST; dsDNA, one strand shown
# T8 sequence: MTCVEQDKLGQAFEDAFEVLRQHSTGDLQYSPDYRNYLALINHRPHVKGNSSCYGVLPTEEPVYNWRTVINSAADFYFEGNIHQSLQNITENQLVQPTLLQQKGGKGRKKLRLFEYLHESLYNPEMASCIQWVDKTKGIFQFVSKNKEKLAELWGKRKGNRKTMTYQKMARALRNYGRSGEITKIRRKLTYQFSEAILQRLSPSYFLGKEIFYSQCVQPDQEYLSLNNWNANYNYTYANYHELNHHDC
# Method in brief: as §1
# [14] = biological target: ELF4 (Homo sapiens, UniProt Q99607 1-663); details: protein: recombinant; tags: N-terminal GST; dsDNA, one strand shown
# ELF4, sequence (Q99607 whole entry): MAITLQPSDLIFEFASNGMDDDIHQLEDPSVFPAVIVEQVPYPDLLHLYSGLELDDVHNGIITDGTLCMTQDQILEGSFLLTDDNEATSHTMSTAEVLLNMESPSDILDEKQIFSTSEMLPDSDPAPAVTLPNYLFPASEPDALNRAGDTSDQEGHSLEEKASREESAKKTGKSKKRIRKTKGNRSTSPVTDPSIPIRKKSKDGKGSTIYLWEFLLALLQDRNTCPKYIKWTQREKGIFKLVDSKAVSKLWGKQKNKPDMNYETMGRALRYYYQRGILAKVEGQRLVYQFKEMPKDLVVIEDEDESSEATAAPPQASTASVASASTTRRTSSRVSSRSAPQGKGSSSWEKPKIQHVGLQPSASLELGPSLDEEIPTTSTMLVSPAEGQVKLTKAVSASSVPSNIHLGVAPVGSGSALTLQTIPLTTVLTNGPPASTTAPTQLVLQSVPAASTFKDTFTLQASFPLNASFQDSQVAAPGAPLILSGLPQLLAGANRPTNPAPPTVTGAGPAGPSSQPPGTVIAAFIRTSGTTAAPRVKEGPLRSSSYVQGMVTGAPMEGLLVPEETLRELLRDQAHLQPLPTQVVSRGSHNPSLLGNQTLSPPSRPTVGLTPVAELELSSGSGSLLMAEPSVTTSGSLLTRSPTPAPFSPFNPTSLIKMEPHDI
# Method in brief: as §1
# [15] = biological target: T9, ELK4 (Homo sapiens, UniProt P28324-2 1-405); details: protein: recombinant; tags: N-terminal GST; dsDNA, one strand shown
# T9 sequence: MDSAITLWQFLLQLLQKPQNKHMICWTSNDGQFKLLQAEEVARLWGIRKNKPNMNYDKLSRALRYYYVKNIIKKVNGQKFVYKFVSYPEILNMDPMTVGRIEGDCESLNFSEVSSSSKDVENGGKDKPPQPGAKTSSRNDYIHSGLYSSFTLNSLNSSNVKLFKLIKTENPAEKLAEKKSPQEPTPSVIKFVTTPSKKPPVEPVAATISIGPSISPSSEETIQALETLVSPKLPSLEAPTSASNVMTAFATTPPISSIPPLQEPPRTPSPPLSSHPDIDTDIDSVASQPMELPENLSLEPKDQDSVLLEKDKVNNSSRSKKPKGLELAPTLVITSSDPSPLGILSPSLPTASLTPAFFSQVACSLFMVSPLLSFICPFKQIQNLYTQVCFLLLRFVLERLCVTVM
# Method in brief: as §1
# [16] = biological target: T10, ETV2 (Homo sapiens, UniProt O00321 1-342); details: protein: recombinant; tags: N-terminal GST; dsDNA, one strand shown
# T10 sequence: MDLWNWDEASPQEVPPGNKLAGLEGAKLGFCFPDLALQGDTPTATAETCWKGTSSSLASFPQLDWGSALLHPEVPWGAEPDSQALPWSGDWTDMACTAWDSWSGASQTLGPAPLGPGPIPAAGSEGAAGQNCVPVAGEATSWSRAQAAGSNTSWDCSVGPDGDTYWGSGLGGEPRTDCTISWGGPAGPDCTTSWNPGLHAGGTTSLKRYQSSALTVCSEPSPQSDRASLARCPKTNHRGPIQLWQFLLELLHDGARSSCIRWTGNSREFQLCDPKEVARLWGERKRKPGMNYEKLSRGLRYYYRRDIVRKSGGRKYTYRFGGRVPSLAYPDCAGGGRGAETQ
# Method in brief: as §1
# [17] = biological target: T11, ELF3 (Homo sapiens, UniProt P78545 1-371); details: protein: recombinant; tags: N-terminal GST; dsDNA, one strand shown
# T11 sequence: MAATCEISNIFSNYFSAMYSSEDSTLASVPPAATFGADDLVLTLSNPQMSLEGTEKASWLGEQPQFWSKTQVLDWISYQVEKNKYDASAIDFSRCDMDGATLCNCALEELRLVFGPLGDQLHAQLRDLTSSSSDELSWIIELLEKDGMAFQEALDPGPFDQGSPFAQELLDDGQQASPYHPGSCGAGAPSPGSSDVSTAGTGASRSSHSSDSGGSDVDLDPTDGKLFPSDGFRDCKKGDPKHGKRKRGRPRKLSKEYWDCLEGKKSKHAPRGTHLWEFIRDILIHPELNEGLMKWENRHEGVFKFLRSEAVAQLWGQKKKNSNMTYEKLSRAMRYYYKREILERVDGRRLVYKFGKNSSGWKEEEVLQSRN
# Method in brief: as §1
# [18] = biological target: CRX (Homo sapiens, UniProt O43186 1-299); details: protein: recombinant; tags: N-terminal GST; dsDNA, one strand shown
# CRX, sequence (O43186 whole entry): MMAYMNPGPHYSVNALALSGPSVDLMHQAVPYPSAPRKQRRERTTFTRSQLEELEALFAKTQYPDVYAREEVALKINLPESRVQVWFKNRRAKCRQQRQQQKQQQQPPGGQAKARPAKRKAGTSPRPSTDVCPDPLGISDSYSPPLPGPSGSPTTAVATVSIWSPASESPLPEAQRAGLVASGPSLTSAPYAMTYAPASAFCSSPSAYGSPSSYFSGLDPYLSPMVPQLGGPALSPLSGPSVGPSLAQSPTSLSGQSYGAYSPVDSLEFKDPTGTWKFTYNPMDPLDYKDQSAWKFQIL
# Method in brief: as §1
# [19] = biological target: ETV1 (Homo sapiens, UniProt P50549 1-477); details: protein: recombinant; tags: N-terminal GST; dsDNA, one strand shown
# ETV1, sequence (P50549 whole entry): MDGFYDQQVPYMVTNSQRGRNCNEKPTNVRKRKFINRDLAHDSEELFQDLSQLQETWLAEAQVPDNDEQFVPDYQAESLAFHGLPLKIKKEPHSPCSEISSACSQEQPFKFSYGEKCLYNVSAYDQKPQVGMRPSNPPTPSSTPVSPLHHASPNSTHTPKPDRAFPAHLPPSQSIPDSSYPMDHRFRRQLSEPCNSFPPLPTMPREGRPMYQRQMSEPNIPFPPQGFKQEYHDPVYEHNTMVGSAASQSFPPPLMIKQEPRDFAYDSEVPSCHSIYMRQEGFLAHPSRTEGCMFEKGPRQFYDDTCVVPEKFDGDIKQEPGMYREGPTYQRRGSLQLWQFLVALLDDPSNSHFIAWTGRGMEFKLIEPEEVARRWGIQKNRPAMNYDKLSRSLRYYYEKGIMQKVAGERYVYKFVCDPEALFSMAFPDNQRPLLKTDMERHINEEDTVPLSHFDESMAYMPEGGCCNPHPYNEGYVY
# Method in brief: as §1
sequence,measurement,setting,value
TGCTTC,binding signal,[1],"2.13 fold enrichment (6-mer frequency, TF over GST control)"
same,binding signal,[2],"2.3 fold enrichment (6-mer frequency, TF over GST control)"
same,binding signal,[3],"2.09 fold enrichment (6-mer frequency, TF over GST control)"
same,binding signal,[4],"2.37 fold enrichment (6-mer frequency, TF over GST control)"
same,binding signal,[5],"2 fold enrichment (6-mer frequency, TF over GST control)"
same,binding signal,[6],"2.16 fold enrichment (6-mer frequency, TF over GST control)"
same,binding signal,[7],"2.24 fold enrichment (6-mer frequency, TF over GST control)"
same,binding signal,[8],"2.31 fold enrichment (6-mer frequency, TF over GST control)"
same,binding signal,[9],"2.47 fold enrichment (6-mer frequency, TF over GST control)"
same,binding signal,[10],"2.29 fold enrichment (6-mer frequency, TF over GST control)"
same,binding signal,[11],"2.1 fold enrichment (6-mer frequency, TF over GST control)"
same,binding signal,[12],"1.49 fold enrichment (6-mer frequency, TF over GST control)"
same,binding signal,[13],"2.35 fold enrichment (6-mer frequency, TF over GST control)"
same,binding signal,[14],"1.98 fold enrichment (6-mer frequency, TF over GST control)"
same,binding signal,[15],"2.01 fold enrichment (6-mer frequency, TF over GST control)"
same,binding signal,[16],"2.38 fold enrichment (6-mer frequency, TF over GST control)"
same,binding signal,[17],"2.25 fold enrichment (6-mer frequency, TF over GST control)"
same,binding signal,[18],"1.22 fold enrichment (6-mer frequency, TF over GST control)"
same,binding signal,[19],"2.19 fold enrichment (6-mer frequency, TF over GST control)"
